9 compounds from PubChem BioAssay (Tox21) can be followed below.

A number with no mark means an inactive call. Results filed as inconclusive are left out. The source made the active and inactive calls. Unless noted, calls come from the whole dose curve; as a rule, active = well fitted curve in the direction sought with a large enough effect in the repeat runs; inconclusive = weak or mixed curves; inactive = no such curve, though single readings can be large; an effect the other way counts as inactive or inconclusive.

Assay [1] in a line: qHTS assay to identify small molecule agonists of the TGF-beta/Smad signaling pathway - cell viability counter screen (AID 1346829). Note: top concentration of the series differs between compounds; nearly all actives have a fitted effect of over 45% in size. In a few lines:
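Compound-treated SBE-bla HEK 293T cells (5 hr, 37 C) were assessed for viability with CellTiter-Glo in parallel with the reporter read.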
A general note: qHTS replaces the single test concentration by a dilution series.

A short description of assay [2]: qHTS assay to identify small molecule agonists of the TGF-beta/Smad signaling pathway (AID 1346859; active = well fitted activation curve with a large enough effect in the signal ratio in the repeat runs, not every such curve was filed as active; the % refers to the signal ratio; note: series mostly up to about 77 µM). An outline of the steps:
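After overnight seeding, SBE-bla HEK 293T cells are dosed with compounds in DMSO and kept 5 hr at 37 C, 5% CO2. LiveBLAzer-type FRET substrate is then applied for 2 hr at room temperature.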

For assay [3], the target named is Thyrotropin-releasing hormone receptor (Homo sapiens) (UniProt P34981). Kind of assay: qHTS assay to identify small molecule antagonists of the thyrotropin-releasing hormone receptor (TRHR) signaling pathway (AID 1346877; active = well fitted inhibition curve with a large enough effect in the repeat runs, not every such curve was filed as active; note: series mostly up to about 51 µM). In a few lines: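 Antagonism is measured as suppression of the calcium response to 1 nM TRH in TRHR-HEK293 cells that have been dye-loaded for 2 h at 37 °C after overnight plating. Each compound is tested at 15 concentrations in triplicate.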

Assay [4] shares this target. In words: qHTS assay to identify small molecule agonists of the thyrotropin-releasing hormone receptor (TRHR) signaling pathway (AID 1346891; calls by dose curve;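 note: HEK293 cells expressing TRHR with calcium dye readout; series mostly up to about 58 µM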). An outline of the steps:
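Compounds were tested as agonists at 15 concentrations, in triplicate, on TRHR-Hek293 cells; calcium-sensitive dye fluorescence was recorded for 3 min following addition.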

The nature of assay [5]: Human pregnane X receptor (PXR) small molecule agonists, qHTS cell viability counter screen (AID 1346977). Note: nearly all actives have a fitted effect of over 50% in size. An outline of the steps: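 Viability counter screen: CellTiter-Fluor signal in PXR-Luc HepG2 cells, 24hr compound exposure, 37C, 5% CO2.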
A short description of assay [6]: Caspase-3/7 induction in HepG2 cells by small molecules, qHTS assay (AID 1346978). Note: nearly all actives have a fitted effect of over 15% in size. An outline of the steps:
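Wild-type HepG2 cells, 2,000/well, settled 5 hr at 37 C and 5% CO2, then compound-treated for 17 hr; caspase-3/7 activity read by luminescent Caspase-Glo 3/7 after 30 min at room temperature.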

A short description of assay [7]: Caspase-3/7 induction in HepG2 cells by small molecules, qHTS cell viability counter screen (AID 1346981). Note: series mostly up to about 92 µM; nearly all actives have a fitted effect of over 30% in size. An outline of the steps:
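Cell viability is measured as a cytotoxicity counter screen alongside the Caspase-Glo 3/7 readout in identical wells. Wild-type HepG2 cells are treated with test compounds for 16 hr at 37 C before CellTiter-Fluor addition and a 1-hr incubation.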

For assay [8], the target named is Cytochrome P450 2D6 (Homo sapiens) (UniProt P10635). Kind of assay: Cytochrome P450 Family 2 Subfamily D Member 6 (CYP2D6) small molecule antagonists: luciferase reporter qHTS assay (AID 1671196). For activity change, negative = inhibition: series mostly up to about 120 µM. Note: nearly all actives have a fitted effect of over 50% in size. Note: potency is the fitted concentration of half-maximal effect. An outline of the steps: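 Enzyme and proluciferin substrate were first combined with test chemical for 10 min at room temperature. Adding NADPH regeneration solution started a 1 h reaction, stopped with luciferin detection reagent and read by luminescence 20 min later.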
In general terms: Reporter assays use an easily measured gene product as a stand-in for the process of interest.

Assay [9] has as its target Voltage-gated inwardly rectifying potassium channel KCNH2 (Homo sapiens) (UniProt Q12809). Kind of assay: Human Ether-a-go-go-Related Gene (hERG) channel small molecule antagonists: fluorescence cell-based qHTS assay (AID 1671200).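 For activity change, negative = inhibition: hERG-expressing U2OS cells given a thallium stimulus after FluxOR II dye loading; series mostly up to about 77 µM.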 Note: nearly all actives have a fitted effect of over 50% in size. Note: potency is the fitted concentration of half-maximal effect. In a few lines:
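Thallium served as the potassium surrogate; its influx into dye-loaded U2OS cells carrying the channel was measured by fluorescence over 2 min.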

Assay [10] deals with Cytochrome P450 3A4 (Homo sapiens) (UniProt P08684). Kind of assay: Cytochrome P450 Family 3 Subfamily A Member 4 (CYP3A4) small molecule antagonists: luciferase reporter qHTS assay (AID 1671201). For activity change, negative = inhibition: series mostly up to about 120 µM. Note: nearly all actives have a fitted effect of over 50% in size. Note: potency is the fitted concentration of half-maximal effect. In a few lines:
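Relative luminescence units after 20 min with luciferin detection reagent served as read-out. Beforehand, CYP3A4 turned over a proluciferin substrate for 1 h at room temperature with NADPH regeneration, following 10 min compound preincubation.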

Assay [11] can be described thus: Caspase-3/7 induction in CHO-K1 cells by small molecules, qHTS assay (AID 1346980). Note: nearly all actives have a fitted effect of over 15% in size. In a few lines:
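Wild-type CHO-K1 cells exposed to compounds for 17hr at 37 C, 5% CO2. Caspase-3/7 activity then measured by Caspase-Glo 3/7 luminescence after 30min at room temperature.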

Assay [12] has as its target Nuclear receptor subfamily 1 group I member 2 (Homo sapiens) (UniProt O75469). Kind of assay: Human pregnane X receptor (PXR) small molecule agonists, qHTS assay (AID 1346982). Note: nearly all actives have a fitted effect of over 35% in size. An outline of the steps:
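Cells: HepG2 stably carrying PXR-Luc. Medium held 5% charcoal-stripped FBS. Compounds in DMSO added after 5 hr plating, incubated 24 hr, then luminescence quantified with ONE-Glo.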

Assay [13] has as its target Cytochrome P450 2C19 (Homo sapiens) (UniProt P33261). In words: Cytochrome P450 Family 2 Subfamily C Member 19 (CYP2C19) small molecule antagonists: luciferase reporter qHTS assay (AID 1671197). For activity change, negative = inhibition: series mostly up to about 120 µM. Note: nearly all actives have a fitted effect of over 65% in size. Note: potency is the fitted concentration of half-maximal effect. In a few lines:
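P450-Glo CYP2C19 screening system; proluciferin substrate; DMSO compound stocks; 10 min RT preincubation; NADPH regeneration, 1 h at 37C; luciferin detection reagent, 20 min RT; luminescence as RLU.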

Assay [14] has as its target Cytochrome P450 1A2 (Homo sapiens) (UniProt P05177). In words: Cytochrome P450 Family 1 Subfamily A Member 2 (CYP1A2) small molecule antagonists: luciferase reporter qHTS assay (AID 1671199). For activity change, negative = inhibition: series mostly up to about 120 µM. Note: nearly all actives have a fitted effect of over 50% in size. Note: potency is the fitted concentration of half-maximal effect. An outline of the steps:
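Compounds were incubated with CYP1A2 and a luminogenic proluciferin substrate for 10 min at room temperature before the reaction was started with NADPH regeneration solution. After 1 h, detection reagent was added and light output, proportional to CYP activity, was recorded.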

The nature of assay [15]: Caspase-3/7 induction in CHO-K1 cells by small molecules, qHTS cell viability counter screen (AID 1346979). Note: nearly all actives have a fitted effect of over 35% in size. In a few lines:
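Viability readout by fluorescence (CellTiter-Fluor) on wild-type CHO-K1 cells exposed for 16hr at 37C and 5% CO2 to compounds delivered in DMSO; reagent incubated 1hr before reading.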

Assay [16] concerns the target Nuclear receptor subfamily 1 group I member 2 (Rattus norvegicus) (UniProt Q9R1A7). Kind of assay: Rat pregnane X receptor (rPXR) activation by small molecules, qHTS assay (AID 1346983). Note: nearly all actives have a fitted effect of over 20% in size. The following applies: rPXR luciferase reporter cells, One-Glo luminescence, 24 h; max activation: active compounds read high. In a few lines:
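Cell-based rPXR activation assay: rPXR cells, 2,000 per well, rested 5hr at 37 C, then exposed to compounds in DMSO for 24 hr at 37 C. Luciferase activity read by One-Glo luminescence after 30 min at room temperature.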

Assay [17] addresses Cytochrome P450 2C9 (Homo sapiens) (UniProt P11712). Kind of assay: Cytochrome P450 Family 2 Subfamily C Member 9 (CYP2C9) small molecule antagonists: luciferase reporter qHTS assay (AID 1671198). For activity change, negative = inhibition: series mostly up to about 120 µM. Note: nearly all actives have a fitted effect of over 50% in size. Note: potency is the fitted concentration of half-maximal effect. In a few lines:
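P450-Glo proluciferin substrate with CYP2C9 enzyme; 10 min RT preincubation, then NADPH regeneration 1 h at 37C; luciferin detection reagent 20 min RT, luminescence in relative luminescence units.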

For assay [18], the target named is Nuclear receptor subfamily 1 group I member 2 (Homo sapiens) (UniProt O75469). Kind of assay: CYP3A4 induction through human pregnane X receptor (PXR) by small molecules, qHTS assay (AID 1346984). Note: nearly all actives have a fitted effect of over 40% in size. An outline of the steps: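 Quantitative HTS in DPX-2 cells, i.e. HepG2 transfected with PXR response element and CYP3A4-promoter luciferase. Compounds in DMSO incubated 24hr at 37C; then P450-Glo CYP3A4 substrate, 3uM final, 3hr; One-Glo luminescence.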

The target is the same in assay [19]. In words: Human pregnane X receptor (PXR) activation by small molecules, qHTS assay (AID 1346985). Note: nearly all actives have a fitted effect of over 40% in size. An outline of the steps: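 DPX-2 cells (HepG2 co-transfected with a PXR response element and a CYP3A4-promoter luciferase construct) were seeded at 2,000 per well, rested 5 hr at 37C, then exposed to DMSO-dissolved compounds for 24 hr. Activation was read as luciferase luminescence.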
% is set by controls: 0 for no effect and ±100 for the full control effect.

Sequence of Cytochrome P450 3A4 (Homo sapiens) (P08684 whole entry, looked up): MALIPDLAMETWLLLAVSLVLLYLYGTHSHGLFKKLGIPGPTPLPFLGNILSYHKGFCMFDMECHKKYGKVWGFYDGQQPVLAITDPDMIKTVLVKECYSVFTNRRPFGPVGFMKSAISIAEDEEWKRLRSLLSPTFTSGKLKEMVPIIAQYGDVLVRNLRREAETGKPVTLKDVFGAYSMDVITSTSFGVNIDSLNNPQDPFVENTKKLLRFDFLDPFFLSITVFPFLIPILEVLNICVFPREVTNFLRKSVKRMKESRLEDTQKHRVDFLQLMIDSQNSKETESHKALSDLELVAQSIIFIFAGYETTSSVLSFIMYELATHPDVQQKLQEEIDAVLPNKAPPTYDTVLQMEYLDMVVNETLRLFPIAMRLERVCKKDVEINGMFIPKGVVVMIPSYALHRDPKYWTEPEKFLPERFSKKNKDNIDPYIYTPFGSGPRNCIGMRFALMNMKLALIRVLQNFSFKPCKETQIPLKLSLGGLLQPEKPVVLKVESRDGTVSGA
Sequence of Thyrotropin-releasing hormone receptor (Homo sapiens) (P34981 whole entry, looked up): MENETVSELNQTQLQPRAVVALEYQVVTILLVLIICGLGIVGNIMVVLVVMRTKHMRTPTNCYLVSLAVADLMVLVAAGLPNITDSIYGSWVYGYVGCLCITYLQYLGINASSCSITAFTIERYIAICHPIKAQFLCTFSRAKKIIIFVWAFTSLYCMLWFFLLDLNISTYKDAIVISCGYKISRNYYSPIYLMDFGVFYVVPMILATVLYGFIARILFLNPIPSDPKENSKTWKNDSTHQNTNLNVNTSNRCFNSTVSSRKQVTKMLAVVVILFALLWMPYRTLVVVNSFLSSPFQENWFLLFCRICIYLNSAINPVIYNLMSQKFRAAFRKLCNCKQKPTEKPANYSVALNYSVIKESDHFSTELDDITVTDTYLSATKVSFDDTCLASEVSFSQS
Sequence of Cytochrome P450 2C9 (Homo sapiens) (P11712 whole entry, looked up): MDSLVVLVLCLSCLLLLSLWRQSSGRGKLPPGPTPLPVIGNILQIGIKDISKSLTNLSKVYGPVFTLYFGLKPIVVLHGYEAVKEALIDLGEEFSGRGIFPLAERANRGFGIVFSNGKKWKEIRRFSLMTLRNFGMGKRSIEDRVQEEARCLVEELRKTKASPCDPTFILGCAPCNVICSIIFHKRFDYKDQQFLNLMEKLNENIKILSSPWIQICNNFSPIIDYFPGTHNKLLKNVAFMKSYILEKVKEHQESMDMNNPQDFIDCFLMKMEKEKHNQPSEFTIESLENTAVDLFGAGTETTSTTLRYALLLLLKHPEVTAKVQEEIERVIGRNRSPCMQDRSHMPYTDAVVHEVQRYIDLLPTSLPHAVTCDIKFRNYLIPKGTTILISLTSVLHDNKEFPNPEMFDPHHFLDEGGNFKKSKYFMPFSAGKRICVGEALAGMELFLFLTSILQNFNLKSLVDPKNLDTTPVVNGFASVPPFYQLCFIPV
Sequence of Voltage-gated inwardly rectifying potassium channel KCNH2 (Homo sapiens) (Q12809 whole entry, looked up): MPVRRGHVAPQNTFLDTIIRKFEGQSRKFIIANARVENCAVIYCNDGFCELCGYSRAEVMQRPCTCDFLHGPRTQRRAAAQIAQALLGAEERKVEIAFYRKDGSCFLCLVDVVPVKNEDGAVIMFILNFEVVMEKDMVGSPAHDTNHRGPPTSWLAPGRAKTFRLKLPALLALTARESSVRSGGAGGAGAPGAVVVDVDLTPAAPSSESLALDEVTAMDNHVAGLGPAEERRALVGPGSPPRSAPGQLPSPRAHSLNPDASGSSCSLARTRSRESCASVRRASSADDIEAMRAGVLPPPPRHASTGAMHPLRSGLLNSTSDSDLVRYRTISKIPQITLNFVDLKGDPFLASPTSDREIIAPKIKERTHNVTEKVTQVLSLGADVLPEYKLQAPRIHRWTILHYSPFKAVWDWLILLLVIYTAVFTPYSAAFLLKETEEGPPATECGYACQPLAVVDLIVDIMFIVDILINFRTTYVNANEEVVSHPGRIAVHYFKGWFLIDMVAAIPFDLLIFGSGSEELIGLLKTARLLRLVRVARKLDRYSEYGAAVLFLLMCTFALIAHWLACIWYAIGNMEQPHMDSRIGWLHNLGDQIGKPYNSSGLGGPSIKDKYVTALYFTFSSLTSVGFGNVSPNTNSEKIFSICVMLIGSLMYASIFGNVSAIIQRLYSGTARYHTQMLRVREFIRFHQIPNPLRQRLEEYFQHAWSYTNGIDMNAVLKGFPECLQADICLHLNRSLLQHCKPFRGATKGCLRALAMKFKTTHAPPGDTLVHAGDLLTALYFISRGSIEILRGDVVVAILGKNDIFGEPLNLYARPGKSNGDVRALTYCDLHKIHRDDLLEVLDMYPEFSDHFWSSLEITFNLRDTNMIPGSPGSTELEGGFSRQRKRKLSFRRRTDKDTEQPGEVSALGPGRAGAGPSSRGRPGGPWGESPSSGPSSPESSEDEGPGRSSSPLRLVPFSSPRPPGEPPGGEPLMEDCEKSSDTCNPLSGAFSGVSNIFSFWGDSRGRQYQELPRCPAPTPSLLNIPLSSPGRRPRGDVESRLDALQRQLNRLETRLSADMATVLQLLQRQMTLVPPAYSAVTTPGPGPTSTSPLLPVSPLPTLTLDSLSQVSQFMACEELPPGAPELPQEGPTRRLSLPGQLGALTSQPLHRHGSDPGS
Sequence of Cytochrome P450 2D6 (Homo sapiens) (P10635 whole entry, looked up): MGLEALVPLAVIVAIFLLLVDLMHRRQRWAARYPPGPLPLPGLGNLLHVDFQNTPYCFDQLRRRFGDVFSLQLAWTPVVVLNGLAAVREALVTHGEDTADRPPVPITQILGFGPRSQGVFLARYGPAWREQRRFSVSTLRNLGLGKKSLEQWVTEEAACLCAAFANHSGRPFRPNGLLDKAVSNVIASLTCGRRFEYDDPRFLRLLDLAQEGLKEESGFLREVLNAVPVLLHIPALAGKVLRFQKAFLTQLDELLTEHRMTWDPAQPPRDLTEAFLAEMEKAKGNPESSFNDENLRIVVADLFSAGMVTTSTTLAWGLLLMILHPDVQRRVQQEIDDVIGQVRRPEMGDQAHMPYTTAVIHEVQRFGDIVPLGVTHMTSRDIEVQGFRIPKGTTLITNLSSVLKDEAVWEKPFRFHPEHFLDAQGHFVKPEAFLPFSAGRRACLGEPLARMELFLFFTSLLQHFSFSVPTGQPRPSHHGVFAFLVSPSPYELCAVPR
Sequence of Cytochrome P450 1A2 (Homo sapiens) (P05177 whole entry, looked up): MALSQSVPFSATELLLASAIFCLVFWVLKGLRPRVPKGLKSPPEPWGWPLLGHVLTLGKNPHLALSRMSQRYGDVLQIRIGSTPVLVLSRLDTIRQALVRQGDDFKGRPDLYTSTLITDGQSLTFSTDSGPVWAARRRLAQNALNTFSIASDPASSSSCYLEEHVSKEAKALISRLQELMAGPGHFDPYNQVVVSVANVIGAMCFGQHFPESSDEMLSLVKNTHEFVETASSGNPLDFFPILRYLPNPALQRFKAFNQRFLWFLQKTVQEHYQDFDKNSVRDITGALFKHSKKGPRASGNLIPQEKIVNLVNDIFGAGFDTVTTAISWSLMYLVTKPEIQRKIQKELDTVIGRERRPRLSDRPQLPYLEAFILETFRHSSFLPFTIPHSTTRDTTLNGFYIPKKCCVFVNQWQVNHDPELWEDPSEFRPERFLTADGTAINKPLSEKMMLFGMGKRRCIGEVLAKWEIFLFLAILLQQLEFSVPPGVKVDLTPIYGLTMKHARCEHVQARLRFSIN
Sequence of Nuclear receptor subfamily 1 group I member 2 (Homo sapiens) (O75469 whole entry, looked up): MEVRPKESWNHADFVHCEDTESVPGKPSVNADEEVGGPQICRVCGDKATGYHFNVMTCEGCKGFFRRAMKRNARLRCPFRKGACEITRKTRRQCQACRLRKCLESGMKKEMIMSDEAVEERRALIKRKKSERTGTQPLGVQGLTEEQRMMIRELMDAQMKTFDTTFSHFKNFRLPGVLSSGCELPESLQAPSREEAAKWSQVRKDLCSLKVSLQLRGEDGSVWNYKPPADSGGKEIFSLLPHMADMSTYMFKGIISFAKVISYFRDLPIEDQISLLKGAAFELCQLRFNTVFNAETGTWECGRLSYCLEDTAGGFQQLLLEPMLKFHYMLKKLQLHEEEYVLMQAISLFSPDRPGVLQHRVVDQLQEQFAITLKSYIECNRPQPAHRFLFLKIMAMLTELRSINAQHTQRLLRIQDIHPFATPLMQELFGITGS
Sequence of Cytochrome P450 2C19 (Homo sapiens) (P33261 whole entry, looked up): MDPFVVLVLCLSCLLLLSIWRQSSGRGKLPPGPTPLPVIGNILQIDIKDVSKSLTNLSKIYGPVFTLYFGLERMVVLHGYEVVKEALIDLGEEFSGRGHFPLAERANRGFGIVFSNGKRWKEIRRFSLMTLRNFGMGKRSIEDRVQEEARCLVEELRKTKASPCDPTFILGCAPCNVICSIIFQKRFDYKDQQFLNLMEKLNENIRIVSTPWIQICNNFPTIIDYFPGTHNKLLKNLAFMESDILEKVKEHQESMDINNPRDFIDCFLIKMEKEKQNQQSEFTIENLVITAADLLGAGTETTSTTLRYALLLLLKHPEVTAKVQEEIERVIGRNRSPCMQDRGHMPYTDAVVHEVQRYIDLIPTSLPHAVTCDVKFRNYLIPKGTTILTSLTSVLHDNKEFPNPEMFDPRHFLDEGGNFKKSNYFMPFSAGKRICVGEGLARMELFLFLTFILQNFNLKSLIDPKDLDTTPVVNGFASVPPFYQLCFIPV
Sequence of Nuclear receptor subfamily 1 group I member 2 (Rattus norvegicus) (Q9R1A7 whole entry, looked up): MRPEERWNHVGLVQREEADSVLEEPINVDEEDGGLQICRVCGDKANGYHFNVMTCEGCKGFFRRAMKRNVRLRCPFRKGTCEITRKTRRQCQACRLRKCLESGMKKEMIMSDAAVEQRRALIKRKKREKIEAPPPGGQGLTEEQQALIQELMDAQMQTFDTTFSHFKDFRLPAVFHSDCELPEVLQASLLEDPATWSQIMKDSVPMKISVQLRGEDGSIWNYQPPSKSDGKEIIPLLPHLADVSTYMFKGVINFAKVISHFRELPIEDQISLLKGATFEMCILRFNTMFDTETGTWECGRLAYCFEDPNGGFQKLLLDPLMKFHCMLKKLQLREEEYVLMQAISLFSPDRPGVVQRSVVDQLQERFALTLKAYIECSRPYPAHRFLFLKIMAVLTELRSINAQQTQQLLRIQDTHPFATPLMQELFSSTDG

With `CN(C)CCCNCCC#N`, the compound was called inactive in assay [1], in assay [2], in assay [3], in [4] and in assay [6]. Moreover, the Potency result in [5], in assay [7], in assay [8], in assay [9] and in [10] was “inactive” each time.
Regarding `O=C1OC(=O)c2cc(Oc3ccc4c(c3)C(=O)OC4=O)ccc21`, the call in [1], in [2], in assay [3], in assay [4], in [6] and in assay [11] was inactive. Also, the Potency result in [5], in assay [7], in assay [12], in [8], in assay [13] and in assay [14] was “inactive” throughout. Also, the Potency entry in [9] is “inactive”.
On to `OC(CCN1CCCCC1)(c1ccccc1)c1ccccc1`, for which the call in [1], in assay [2], in assay [3], in [4], in [6] and in [11] was inactive. Besides, the Potency entry in [15], in assay [7], in assay [12], in assay [14] and in [10] was “inactive” in each case. Moreover, the max activation in assay [16] is -1.14%. Further, the Potency in [8] is 1.38 µM (active); in assay [9], 9.52 µM (active).
As to `CC(=O)OCCCc1ccccc1`, the compound was called inactive in [1], in assay [2], in assay [6] and in assay [11]. Moreover, the Potency result in assay [5], in [15], in assay [7], in assay [12], in assay [8] and in assay [13] was “inactive” in each case. The Potency result in [17], in assay [14], in [9] and in assay [10] was “inactive” each time.
Consider `CCN(CCC#N)c1ccccc1`, for which the compound was classed as inactive in assay [1], in [2], in assay [6] and in assay [11]. Also, the Potency result in assay [5], in assay [15], in assay [7], in [12], in assay [9] and in assay [10] was “inactive” in each case. For the same compound, the Potency was 8.94 µM (active) in assay [13] and 31.7 µM (active) in assay [14].
On to `CN[C@@H]1[C@H](O)[C@H](NC)[C@H]2O[C@@]3(O)C(=O)C[C@@H](C)O[C@H]3O[C@@H]2[C@H]1O`, for which the call in [1], in assay [2], in assay [6], in assay [11] and in assay [18] was inactive. Moreover, the Potency entry in [5], in [15], in [7], in assay [12], in [19] and in [9] was “inactive” in each case. Moreover, in assay [16], the max activation was -0.189%.
Consider `CNC(=O)C(c1ccccc1)c1ccccc1`, for which the result in assay [1], in assay [2], in assay [6] and in [11] was inactive. Moreover, the Potency entry in assay [5], in [15], in assay [7], in assay [8], in assay [9] and in assay [10] was “inactive” in each case. Besides, the Potency in [13] is 20 µM (active).
As to `Nc1c(NC/C=C\COc2cc(CN3CCCCC3)ccn2)c(=O)c1=O`, in assay [1], the activity change, negative = cytotoxicity is 2.86% [at 15.8 µM]. For the same compound, the activation in assay [2] is -0.0935% [at 15.8 µM]; in assay [4] it was -0.0658% [at 11.8 µM]; in [12], -1.56% [at 19 µM]. The activity, negative = inhibition in assay [3] is -1.01% [at 10.5 µM]. Also, the caspase activation in [6] was -0.539% [at 19 µM]. For the same compound, in assay [11], the caspase-3/7 activation was -0.585% [at 19 µM]. For the same compound, the Potency in assay [8] was 12 µM (active); in assay [10], 6.74 µM (active). The activity change, negative = inhibition in assay [13] is -27.3% [at 23.6 µM]; in assay [17], -15.9% [at 23.6 µM]; in assay [14] it was 11.8% [at 23.6 µM]; in [9], 0.241% [at 15.8 µM].
On to `CCCCOC(=O)[C@@H](C)Oc1ccc(Oc2ccc(C(F)(F)F)cn2)cc1`, for which the call in assay [1], in [2], in assay [6] and in assay [11] was inactive. For the same compound, the Potency result in assay [5], in assay [15], in assay [7] and in [8] was “inactive” throughout. The Potency in assay [13] is 25.3 µM (active); in [17], 16 µM (active); in [14], 20.1 µM (active).
